Measurements from PubChem BioAssay AID1332 (Southern Research Institute, 2008).
Values after ≈ are worked out from the molar mass of the structure shown. Out of some 1,100 compounds screened, about 170 (15%) were called active. How the calls were made is not given here. A selection follows.

Assay: Confirmatory growth inhibition assay, mycobacterium tuberculosis h37rv, with cytotoxicity (AID 1332);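 on CC50: Vero cells exposed to compounds for 72 hours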;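 on IC50: bacteria incubated 7 days before adding Alamar blue readout reagent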
Settings: M. tuberculosis H37Rv growth inhibition; CC50: measured here: Vero cell cytotoxicity; IC50: measured here: IC50 H37Rv replicates
For `CC(C)NC[C@@H](O)COc1cccc2ccccc12`, the IC50 was over 20 µg/mL and the outcome was “inactive”.
In the case of `CC(=O)N=c1sc(S(N)(=O)=O)nn1C`, the IC50 is reported as over 20 µg/mL and the outcome is reported as “inactive”.
With `O[C@@H]1[C@@H](O)C=C2CCN3Cc4cc5c(cc4[C@H]1C23)OCO5` (stereo partly drawn) the CC50 was 0.806 µg/mL (≈ 2.81 µM), the IC50 was over 20 µg/mL and the outcome was “inactive”.
For `C[C@@H]1O[C@@H](O[C@H]2[C@H](Oc3cc(O)c4c(c3)O[C@H](c3ccc(O)cc3)CC4=O)O[C@H](CO)[C@@H](O)[C@@H]2O)[C@H](O)[C@H](O)[C@H]1O`, the IC50 was over 20 µg/mL and the outcome was “inactive”.
For `C[C@]12C=CC(=O)C=C1CC[C@@H]1[C@@H]2[C@@H](O)C[C@@]2(C)[C@H]1CC[C@]2(O)C(=O)CO`, the IC50 was over 20 µg/mL and the outcome was “inactive”.
In the case of `CCOC(=O)[C@H](CCc1ccccc1)N[C@@H](C)C(=O)N1C(C(=O)O)C[C@@H]2CCC[C@@H]21` (stereo partly drawn), the IC50 is reported as over 20 µg/mL and the outcome is reported as “inactive”.
For `CCCCN(CCCC)CCCOC(=O)c1ccc(N)cc1`, the IC50 was over 20 µg/mL and the outcome was “inactive”.
For `O=c1cc(-c2ccc(O)cc2)oc2c(C3O[C@H](CO)[C@@H](O)[C@H](O)[C@H]3O)c(O)cc(O)c12` (stereo partly drawn), the IC50 was over 20 µg/mL and the outcome was “inactive”.
In the case of `CN1CCC[C@@H]1CCO[C@](C)(c1ccccc1)c1ccc(Cl)cc1`, the CC50 is reported as over 6 µg/mL, the IC50 is reported as 10.9 µg/mL (≈ 31.7 µM) and the outcome is reported as “active”.
In the case of `CC1=C(C(=O)O)N2C(=O)[C@@H](NC(=O)[C@H](N)c3ccc(O)cc3)[C@H]2SC1`, the IC50 is reported as over 20 µg/mL and the outcome is reported as “inactive”.
For `C[C@]12CC[C@@H]3c4ccc(O)cc4CC[C@H]3[C@@H]1C[C@@H](O)[C@@H]2O`, the IC50 was over 20 µg/mL and the outcome was “inactive”.
For `O=C(O)C1(O)C[C@H](O)C(O)[C@@H](O)C1` (stereo partly drawn), the IC50 was over 20 µg/mL and the outcome was “inactive”.
In the case of `CN1C2CCCC1CC(=O)C2`, the IC50 is reported as over 20 µg/mL and the outcome is reported as “inactive”.
With `C[C@@H]1CC[C@@]2(NC1)O[C@H]1C[C@H]3[C@@H]4CC=C5C[C@@H](O)CC[C@]5(C)[C@H]4CC[C@]3(C)[C@H]1[C@@H]2C` the IC50 was over 20 µg/mL and the outcome was “inactive”.
With `CC(=O)Oc1ccccc1C(=O)Oc1ccccc1C(=O)O` the IC50 was over 20 µg/mL and the outcome was “inactive”.
In the case of `CN(C)CCOC(c1ccc(Cl)cc1)c1ccccn1` (stereo not drawn), the IC50 is reported as over 20 µg/mL and the outcome is reported as “inactive”.
For `CC[N+](CC)(CC(=O)Nc1c(C)cccc1C)Cc1ccccc1`, the IC50 was over 20 µg/mL and the outcome was “inactive”.
In the case of `COc1ccc2c3c([nH]c2c1)[C@H]1C[C@H]2[C@H](C[C@@H](O)[C@H](OC)[C@H]2C(=O)O)CN1CC3`, the IC50 is reported as over 20 µg/mL and the outcome is reported as “inactive”.
For `Cc1onc(-c2ccccc2Cl)c1C(=O)N[C@@H]1C(=O)N2[C@@H]1SC(C)(C)[C@@H]2C(=O)O`, the IC50 was over 20 µg/mL and the outcome was “inactive”.
For `Cc1cc2cc3c(C)cc(=O)oc3c(C)c2o1`, the IC50 was over 20 µg/mL and the outcome was “inactive”.
With `CC(C(=O)O)c1ccc(C(=O)c2ccccc2)s1` (stereo not drawn) the IC50 was over 20 µg/mL and the outcome was “inactive”.
In the case of `CC1CCc2cc(F)cc3c(=O)c(C(=O)O)cn1c23` (stereo not drawn), the IC50 is reported as 9.83 µg/mL (≈ 37.6 µM) and the outcome is reported as “active”.
With `CC(C)(C)NCC(O)COc1cccc2c1CCC(=O)N2` (stereo not drawn) the IC50 was over 20 µg/mL and the outcome was “inactive”.
